Bioassay records deposited in PubChem BioAssay by several laboratories.
FadD28 binding – inhibitors of Mycobacterium tuberculosis FadD28 bisubstrate binding. actives 0.22% (n = 360,000). FadD28 bisubstrate probe binding, fluorescence polarization. inhibition, % at 12.5 µM; in the data active = inhibition above about 8.5%, passing the limit was not always enough
BioA inh – inhibitors of Mycobacterium tuberculosis BioA enzyme; purified M. tuberculosis BioA enzyme, plate reader; inhibition, % at 9.99 µM; actives 0.096% (n = 360,000); in the data active = inhibition above about 40%
TcdB inh – TcdB glycohydrolase inhibition | TcdB glycohydrolase enzymatic assay, plate reader | inhibition, % at 9.99 µM | actives 0.24% (n = 350,000) | AID 652162; in the data active = inhibition above about 10%
RecA splice inh – inhibitors of M. tuberculosis RecA intein splicing; inhibition, % (no concentration beside the values); actives 0.75% (n = 290,000); cell-free RecA intein splicing, fluorescence; in the data active = inhibition above about 30%
Mtb UGM inh – blocks M. tuberculosis UGM enzyme; purified UGM, fluorescence polarization probe displacement; inhibition, % at 10 µM; actives 0.06% (n = 320,000); AID 504406; in the data active = inhibition above about 10%, passing the limit was not always enough
Target sequence (P9WIQ1 whole entry, looked up): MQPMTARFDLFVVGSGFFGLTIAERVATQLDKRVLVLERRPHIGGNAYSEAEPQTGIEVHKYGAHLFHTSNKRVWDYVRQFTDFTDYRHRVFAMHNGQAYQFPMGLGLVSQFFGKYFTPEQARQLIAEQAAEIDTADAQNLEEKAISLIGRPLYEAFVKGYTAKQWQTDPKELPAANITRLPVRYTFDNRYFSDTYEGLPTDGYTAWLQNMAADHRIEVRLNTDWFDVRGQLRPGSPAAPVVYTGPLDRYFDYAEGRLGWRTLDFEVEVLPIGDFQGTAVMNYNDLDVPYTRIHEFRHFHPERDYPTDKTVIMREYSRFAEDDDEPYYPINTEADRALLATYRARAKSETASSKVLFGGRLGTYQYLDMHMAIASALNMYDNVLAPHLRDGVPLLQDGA
Rv3671c protease – inhibitors of M. tuberculosis serine protease Rv3671c. actives 0.048% (n = 320,000). inhibition, % at 5.96 µM. P9WHR9; in the data active = inhibition above about 38%;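 note: extracellular domain of Rv3671c used as enzyme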
GFP chromo cs – counter-screen GFP chromophore formation inhibition; AID 434968; EC50, µM; cell-free GFP chromophore formation, fluorescence; shares compounds with RecA splice inh; actives 83% (n = 2,100); call rule not given here
Large screens that a line does not name were inactive (follow-up assays come after a bar, where shown). Rows were chosen to be rich in hits. Some 0.9% of all compounds tested hit in one or more screens of this group.

COc1cccc(NC(=O)c2ccco2)c1	none (no result: TcdB inh)
CCCC(=O)N1CC2(CN(C(=O)CC3CC3)C2)c2c(n(C)c3cc(OC)ccc23)[C@@H]1CO	none (no result: FadD28 binding, BioA inh, RecA splice inh, Mtb UGM inh, Rv3671c protease)
O=C(NCc1ccc2c(c1)OCO2)c1ccc(Cl)nc1	none (no result: BioA inh)
CNC(=O)c1cc(C(=O)c2ccc(F)cc2Cl)c[nH]1	none
O=C(c1cccs1)n1nc(-c2ccco2)nc1SCc1ccccc1	none (no result: FadD28 binding, BioA inh, TcdB inh)
O=C(Oc1ccccc1N1C(=O)CCC1=O)c1ccco1	RecA splice inh 35.6 (no result: TcdB inh) | GFP chromo cs inactive
Cc1[nH]n(C)c(=O)c1C(=O)c1c(-c2ccccc2Cl)noc1C	RecA splice inh 74 | GFP chromo cs 17
Cc1cc(=O)n(C2CCS(=O)(=O)C2)[nH]1 (stereo not given)	RecA splice inh 93.4 (no result: BioA inh) | GFP chromo cs 3.79
N#Cc1cc(-c2ccccc2)nc(Oc2ccccc2)n1	RecA splice inh 60 (no result: BioA inh) | GFP chromo cs 33
Cc1ccc(C(=O)N/N=C/c2ccc(-c3cccc(Cl)c3)o2)cn1	none (no result: BioA inh)
O=C(N/N=C\c1ccc(OC(=O)c2ccco2)cc1)c1ccc(Cl)cc1	none (no result: BioA inh)
Nc1ccc2nc(CCCCc3nc4ccccc4[nH]3)[nH]c2c1	RecA splice inh 35.8 (no result: Rv3671c protease) | GFP chromo cs inactive
O=C(/C=C/c1ccccc1)C1C(=O)c2ccccc2C1=O	none (no result: BioA inh, TcdB inh)
Cc1ccc(S(=O)(=O)NN=Cc2c(O)ccc3ccccc23)cc1	none (no result: RecA splice inh, Mtb UGM inh, Rv3671c protease)
CN(C)/C=C/C(=O)c1ccc2noc(-c3ccc(F)cc3)c2c1	RecA splice inh 31 | GFP chromo cs inactive
COc1cccc(/C=C2\SC(=S)N(CCCC(=O)N3CCCC3)C2=O)c1	RecA splice inh 32.9 | GFP chromo cs inactive
COc1ccc(-c2cc(=O)n(CCC#N)[nH]2)cc1	RecA splice inh 97 (no result: TcdB inh) | GFP chromo cs 2
Cc1cccc(N2C(N)=C(C#N)C(C#N)(C#N)C2c2ccccc2)c1 (stereo not given)	none (no result: TcdB inh)
Nc1ccc(Nc2ccccc2N)cc1	RecA splice inh 58 (no result: BioA inh, TcdB inh) | GFP chromo cs 20
CC1=NNC(=O)/C1=C\c1cn(-c2ccccc2)nc1-c1cccs1	RecA splice inh 97 (no result: BioA inh) | GFP chromo cs 2.8
C[C@@H]1CN([C@H](C)CO)C(=O)Cc2cc(NC(=O)C3CCCCC3)ccc2O[C@H]1CN(C)CC1CC1	none (no result: FadD28 binding, RecA splice inh, Mtb UGM inh, Rv3671c protease)
O=C(C[C@@H]1CC[C@@H]2[C@H](COC[C@@H](O)CN2Cc2ccc(Oc3ccccc3)cc2)O1)Nc1nccs1	none (no result: FadD28 binding, RecA splice inh, Mtb UGM inh, Rv3671c protease)
COCC(=O)N1CC2(C1)CN(Cc1ccc3c(c1)OCO3)[C@H](CO)c1c2c2ccc(OC)cc2n1C	none (no result: FadD28 binding, BioA inh, RecA splice inh, Mtb UGM inh, Rv3671c protease)
CC(=O)N1N=C(c2ccco2)CC1c1ccco1 (stereo not given)	none (no result: Rv3671c protease)
C/C(=N\NC(=O)CSCc1ccccc1Br)c1cccc([N+](=O)[O-])c1	none
Cc1noc(C)c1S(=O)(=O)Nc1cccc2c1O[C@H](CN(C)C(=O)Nc1cccc3ccccc13)[C@H](C)CN([C@@H](C)CO)C2=O	none (no result: FadD28 binding, RecA splice inh, Mtb UGM inh, Rv3671c protease)
N#Cc1c(C#N)c(O)c2ccccc2c1O	RecA splice inh 84 | GFP chromo cs 2.4
O=C(c1c[nH]c(C(=O)C(Cl)(Cl)Cl)c1)c1ccc(F)cc1Cl	RecA splice inh 54 (no result: BioA inh) | GFP chromo cs 23
COc1ccc(C2=NN(c3nc(C)cc(C)n3)C(=O)C2)cc1	RecA splice inh 78 (no result: BioA inh) | GFP chromo cs 6.9
COC(=O)c1ccccc1Nc1ccccc1	none (no result: TcdB inh, RecA splice inh)
Cc1ccc(C(=O)C2C(c3ccc(-c4ccccc4[N+](=O)[O-])o3)NC(=O)NC2(O)C(F)(F)F)cc1 (stereo not given)	RecA splice inh 83 | GFP chromo cs 22
C[C@@H]1CN([C@H](C)CO)C(=O)c2cccc(NC(=O)Nc3ccccc3)c2O[C@H]1CN(C)C	none (no result: FadD28 binding, RecA splice inh, Mtb UGM inh, Rv3671c protease)
COC(=O)c1ccccc1NC1=C/C(=N\S(=O)(=O)c2ccc(C(=O)O)cc2)c2ccccc2C1=O	FadD28 binding 24, RecA splice inh 63 (no result: TcdB inh) | GFP chromo cs inconclusive
O=C(Nc1ccc(O)cc1C(=O)O)c1ccc2c(c1)C(=O)N(Cc1ccco1)C2=O	none (no result: TcdB inh)
O=Cc1ccc(Sc2nnc(-c3ccccc3)o2)c([N+](=O)[O-])c1	RecA splice inh 55 (no result: TcdB inh) | GFP chromo cs 26
COCc1[nH]nc2c1C(c1ccc(OC)c(OC)c1)C(C#N)=C(N)O2 (stereo not given)	RecA splice inh 56 (no result: TcdB inh) | GFP chromo cs 31
CCCC(=O)Nc1ccc2c(c1)OC[C@@H](C)N(C(=O)C1CCCC1)C[C@@H](C)[C@@H](OC)CN(C)C2=O	none (no result: FadD28 binding, RecA splice inh, Mtb UGM inh, Rv3671c protease)
CC(C)CC(NC(N)=O)C(=O)Nc1ccc(Oc2ccccc2)cc1 (stereo not given)	none (no result: BioA inh)
CC1=NN(c2nc(-c3ccccc3)cs2)C(=O)C1	FadD28 binding 16, RecA splice inh 66 (no result: TcdB inh) | GFP chromo cs 8.5
COc1ccc2c3c(n(C)c2c1)[C@H](CO)N(CC1CC1)CC31CCN(C(=O)c2ccc(F)cc2)CC1	none (no result: FadD28 binding, BioA inh, RecA splice inh, Mtb UGM inh, Rv3671c protease)
Cc1ccc(C2=NN(C(=O)CCl)C(c3ccco3)C2)o1 (stereo not given)	RecA splice inh 63 (no result: FadD28 binding, BioA inh, Mtb UGM inh, Rv3671c protease) | GFP chromo cs 40
CO[C@H]1CN(C)C(=O)c2cc(NS(=O)(=O)c3ccccc3C)ccc2OC[C@H](C)N(C)C[C@@H]1C	none (no result: FadD28 binding, RecA splice inh, Mtb UGM inh, Rv3671c protease)
CCSc1c([N+](=O)[O-])c(=O)n(-c2ccccc2)c2ccccc12	RecA splice inh 40 | GFP chromo cs inactive
O=C(C[C@H]1CC[C@H]2[C@@H](COC[C@H](O)CN2Cc2cccc(C(F)(F)F)c2)O1)NCc1ccc(F)cc1	none (no result: FadD28 binding, RecA splice inh, Mtb UGM inh, Rv3671c protease)
CCSc1nnc(NC(=O)C2CCCCC2C(=O)O)s1 (stereo not given)	none (no result: BioA inh, TcdB inh)
CN(C)CCCNC(=O)[C@@H]1[C@@H](CO)[C@@H]2Cn3c(cccc3=O)[C@H]1N2CC1CC1	none (no result: FadD28 binding, RecA splice inh, Mtb UGM inh, Rv3671c protease)
COc1ccc2c3c([nH]c2c1)[C@@H](CO)N(S(C)(=O)=O)CC31CCN(C(=O)c2cccnc2)CC1	none (no result: FadD28 binding, BioA inh, RecA splice inh, Mtb UGM inh, Rv3671c protease)
O=C(c1ccc(Cl)cc1)c1c[nH]c(C(=O)C(Cl)(Cl)Cl)c1	RecA splice inh 80 (no result: TcdB inh) | GFP chromo cs 3.9
COc1ccc(NC(=O)Nc2ccc(O)c3ccccc23)cc1	RecA splice inh 67 (no result: FadD28 binding, BioA inh) | GFP chromo cs 4.3
CC(NC(=O)COC(=O)c1cc(NS(=O)(=O)c2ccc(Cl)c([N+](=O)[O-])c2)ccc1O)C1CC2CCC1C2 (stereo not given)	RecA splice inh 48.2 (no result: TcdB inh) | GFP chromo cs inactive
O=C1C(Cl)=C(Nc2ccc3cn[nH]c3c2)C(=O)c2ccccc21	RecA splice inh 89.5 | GFP chromo cs 1.52
O=C(Nc1cccc(OC(=O)c2ccco2)c1)c1ccco1	RecA splice inh 33 (no result: TcdB inh) | GFP chromo cs inactive
O=C1CC(CSc2ccc(Cl)cc2)=NN1	RecA splice inh 90.9 | GFP chromo cs 8.78
N#CC1=C(N)N(c2ccccc2)C(c2cccc([N+](=O)[O-])c2)C1(C#N)C#N (stereo not given)	RecA splice inh 39 (no result: BioA inh, TcdB inh) | GFP chromo cs 24
Cc1cccc(CS(=O)(=O)c2ncc(Cl)c(C(=O)Nc3nnc(C(C)C)s3)n2)c1	RecA splice inh 85.8 (no result: TcdB inh) | GFP chromo cs 0.856
